Our source for the Potency and outcome values is PubChem BioAssay (Tox21).

Molecules are shown by their SMILES. Inconclusive results are not listed. A number with no mark means an inactive call. Activity calls are given as the source filed them. Unless noted, calls follow the shape of the dose curve; as a rule, active = well fitted curve in the direction sought with a large enough effect in the repeat runs; inconclusive = weak or mixed curves; inactive = no such curve, though single readings can be large; an effect the other way counts as inactive or inconclusive.

Assay [1] is described as follows: qHTS assay to identify small molecule agonists of the RXR signaling pathway - cell viability counter screen (AID 1159529).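 Also: HEK 293T cells carrying an RXR-alpha UAS beta-lactamase reporter; series mostly up to about 77 µM; nearly all actives have a fitted effect of over 50% in size.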 The method in brief:
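Counter screen: CellTiter-Glo luminescence. Cells: RXR-alpha-UAS-bla HEK 293T. Medium: 2% charcoal-stripped FBS. Treatment: 16 h, 37 C. Reagent incubation: 30 min, RT.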

A short description of assay [2]: qHTS assay to identify small molecule antagonists of the retinoid acid receptor (RAR) signaling pathway - cell viability counter screen (AID 1159551). Also: nearly all actives have a fitted effect of over 35% in size. A digest of the protocol:
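Luminescent ATP quantitation (CellTiter-Glo) gave cell viability in C3RL4 cells exposed to test chemicals for 6 h at 37 C alongside 1 uM final retinol.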

The nature of assay [3]: qHTS assay to identify small molecule agonists of the retinoic acid receptor (RAR) signaling pathway (AID 1159553). A digest of the protocol: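 Luminescence from a RARE-driven luciferase reporter in C3RL4 cells served as the read-out, measured after 30 min with detection reagent at room temperature. Compounds in DMSO were applied for 6 hr at 37 C following overnight seeding.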

Assay [4] in a line: qHTS assay to identify small molecule antagonists of the estrogen related receptor (ERR) signaling pathway (AID 1224819; also: potency is read from the fitted curve at half-maximal effect; nearly all actives have a fitted effect of over 50% in size). A digest of the protocol:
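Seed ERR cells 2,000/well; rest 6 h at 37 C/5% CO2; pin compounds in DMSO; incubate 18 h at 37 C; add One-Glo; wait 30 min at room temperature; measure luminescence.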

A short description of assay [5]: qHTS assay to identify small molecule agonists of the estrogen related receptor (ERR) signaling pathway (AID 1224820). The method in brief: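 Quantitative HTS of the LOPAC library used NTP ERR reporter cells treated 18 h at 37 C. Signal is luminescence after One-Glo addition and a 30 min room-temperature incubation.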
For assay [6], the system named is estrogen-related receptor alpha (ERRalpha) with PGC-1alpha coactivator, human. Kind of assay: qHTS assay to identify small molecule antagonists of the estrogen related receptor signaling pathway with the pleiotropic PPARgamma coactivator (PGC) (AID 1224821; calls by dose curve; also: potency is read from the fitted curve at half-maximal effect; nearly all actives have a fitted effect of over 50% in size). A digest of the protocol: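 Quantitative HTS for antagonism: PGC/ERR cells received compounds after 6 h attachment and were incubated 18 h at 37 C, with luminescence (One-Glo) as the endpoint.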

Assay [7] in a line: qHTS assay to identify small molecule agonists of the estrogen related receptor signaling pathway with the pleiotropic PPARgamma coactivator (PGC) (AID 1224823). The method in brief: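 Cell-based luciferase assay in the NTP-supplied PGC/ERR line, 2,000 cells/well; 18 h compound exposure at 37 C, luminescence after One-Glo.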
Assay [8] concerns the target Luciferin 4-monooxygenase (Photinus pyralis) (UniProt P08659). The experiment in a line: qHTS assay to identify small molecule inhibitors of firefly luciferase (AID 1224835). Also: series mostly up to about 120 µM; nearly all actives have a fitted effect of over 25% in size. The method in brief: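 Biochemical qHTS: compounds run as interplate titrations against purified firefly enzyme, with D-luciferin and ATP each at its KM concentration. Light output recorded by CCD imaging.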

In assay [9] the target is Nuclear receptor subfamily 1 group I member 3 (Homo sapiens) (UniProt Q14994). The experiment in a line: qHTS assay to identify small molecule antagonists of the constitutive androstane receptor (CAR) signaling pathway (AID 1224838).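 Also: HepG2 cells stably expressing hCAR with CYP2B6 luciferase reporter stimulated by CITCO; nearly all actives have a fitted effect of over 40% in size.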 A digest of the protocol: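 HepG2-CYP2B6-hCAR cells; 4 h pre-incubation; cpd (15 conc) + CITCO 50 nM final; 24 h, 37 C/5% CO2; ONE-Glo, luminescence.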
Nuclear receptor subfamily 1 group I member 3 (Homo sapiens), sequence (Q14994 whole entry, looked up): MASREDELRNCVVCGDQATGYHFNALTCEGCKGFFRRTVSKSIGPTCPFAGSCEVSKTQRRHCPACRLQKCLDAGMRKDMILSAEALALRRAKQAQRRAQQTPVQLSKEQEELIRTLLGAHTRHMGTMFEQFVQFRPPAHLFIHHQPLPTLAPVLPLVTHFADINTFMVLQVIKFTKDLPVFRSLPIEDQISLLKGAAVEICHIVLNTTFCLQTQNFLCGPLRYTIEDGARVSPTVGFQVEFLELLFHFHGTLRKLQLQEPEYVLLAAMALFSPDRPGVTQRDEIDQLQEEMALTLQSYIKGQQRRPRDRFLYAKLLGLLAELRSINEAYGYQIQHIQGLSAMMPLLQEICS

Assay [10] can be described thus: qHTS assay to identify small molecule antagonists of the estrogen related receptor signaling pathway with the pleiotropic PPARgamma coactivator (PGC) from Tox21 10K library (AID 1224841; call rule not given here; also: actives are mostly falling curves and most rising ones were filed inactive; nearly all actives have a fitted effect of over 50% in size; also: potency is read from the fitted curve at half-maximal effect). The method in brief: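 PGC/ERR cell line, 2,000 cells/well; 6 h pre-incubation 37 C/5% CO2; compounds (DMSO) pinned in; 18 h, 37 C; One-Glo, 30 min RT; luminescence.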
Assay [11] can be described thus: qHTS assay to identify small molecule agonists of the estrogen related receptor signaling pathway with the pleiotropic PPARgamma coactivator (PGC) from Tox21 10K library (AID 1224842). Also: nearly all actives have a fitted effect of over 15% in size. The method in brief: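 PGC/ERR reporter cell line, 2,000 cells per well, incubated 6 h at 37 C before 23 nL compound in DMSO was added. After 18 h at 37 C, One-Glo luminescence read following 30 min at room temperature.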

Assay [12] concerns the target Thyrotropin receptor (Homo sapiens) (UniProt P16473). Kind of assay: qHTS assay to identify small molecule agonists of the thyroid stimulating hormone receptor (TSHR) signaling pathway (AID 1224843; calls by dose curve; also: nearly all actives have a fitted effect of over 45% in size). A digest of the protocol: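 Steps: seed 800 TSHR-HEK293 cells per well; add test compound and hold 30 min at ambient temperature; dispense cAMP-d2 then anti-cAMP cryptate; incubate 1 h at ambient; measure fluorescence intensity.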

Assay [13] can be described thus: qHTS assay to identify small molecule antagonists of the retinoic acid receptor (RAR) signaling pathway (AID 1159552; also: nearly all actives have a fitted effect of over 50% in size). The method in brief:
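Antagonism of retinol-induced RARE reporter activity was measured in C3RL4 cells. Exposure to compounds and 1 uM final retinol lasted 6 hr at 37 C, with luminescence as endpoint.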

Assay [14] in a line: qHTS assay to identify small molecule antagonists of the constitutive androstane receptor (CAR) signaling pathway - cell viability counter screen (AID 1224837). Also: series mostly up to about 92 µM; nearly all actives have a fitted effect of over 45% in size. The method in brief:
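HepG2-CYP2B6-hCAR cells, 2500/well, 4 hr pre-incubation; compound titration, 15 conc.; CITCO 50 nM final; 23 hr, 37 C/5% CO2; CellTiter-Fluor, fluorescence intensity.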

Assay [15] in a line: qHTS assay to identify small molecule antagonists of the estrogen related receptor signaling pathway with the pleiotropic PPARgamma coactivator (PGC) from Tox21 10K library - cell viability counter screen (AID 1224840; active = well fitted cell-killing curve with a large enough effect in the repeat runs, not every such curve was filed as active; also: nearly all actives have a fitted effect of over 40% in size). The method in brief: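 PGC/ERR cells, 2,000/well; 6 h pre-incubation 37 C/5% CO2; cpd in DMSO via pin tool; 17.5 h 37 C; CellTiter-Fluor, 30 min; fluorescence.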

The nature of assay [16]: qHTS assay to identify small molecule antagonists of the estrogen related receptor (ERR) signaling pathway from Tox21 library - cell viability counter screen (AID 1224834). Also: nearly all actives have a fitted effect of over 30% in size. The method in brief:
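Fluorescence from CellTiter-Fluor gives the viability read-out, taken 30 min after reagent addition. Before that, ERR cells seeded 6 h earlier were incubated with compounds for 17.5 h at 37 C.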

A short description of assay [17]: qHTS assay to identify small molecule agonists of the constitutive androstane receptor (CAR) signaling pathway - cell viability counter screen (AID 1224836). Also: series mostly up to about 92 µM; nearly all actives have a fitted effect of over 45% in size. A digest of the protocol: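 Double-stable HepG2 hepatoma cells (hCAR plus CYP2B6-2.2kb) are treated for 23 h at 37 C with test compounds in 15-point concentration series. PK11195 at 0.75 uM final is co-added. Cell viability is quantified by CellTiter-Fluor.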

Assay [18] concerns the target Nuclear receptor subfamily 1 group I member 3 (Homo sapiens) (UniProt Q14994). Kind of assay: qHTS assay to identify small molecule agonists of the constitutive androstane receptor (CAR) signaling pathway (AID 1224839).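 Also: HepG2 cells stably carrying human CAR and a CYP2B6 luciferase reporter; series mostly up to about 92 µM; nearly all actives have a fitted effect of over 15% in size.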 A digest of the protocol:
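Readout: firefly luciferase luminescence via ONE-Glo. System: HepG2 double-stable for hCAR and CYP2B6-2.2kb. Conditions: 15-point compound titration, PK11195 at 0.75 uM final, 24 h incubation.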

Luciferin 4-monooxygenase (Photinus pyralis), sequence (P08659 whole entry, looked up): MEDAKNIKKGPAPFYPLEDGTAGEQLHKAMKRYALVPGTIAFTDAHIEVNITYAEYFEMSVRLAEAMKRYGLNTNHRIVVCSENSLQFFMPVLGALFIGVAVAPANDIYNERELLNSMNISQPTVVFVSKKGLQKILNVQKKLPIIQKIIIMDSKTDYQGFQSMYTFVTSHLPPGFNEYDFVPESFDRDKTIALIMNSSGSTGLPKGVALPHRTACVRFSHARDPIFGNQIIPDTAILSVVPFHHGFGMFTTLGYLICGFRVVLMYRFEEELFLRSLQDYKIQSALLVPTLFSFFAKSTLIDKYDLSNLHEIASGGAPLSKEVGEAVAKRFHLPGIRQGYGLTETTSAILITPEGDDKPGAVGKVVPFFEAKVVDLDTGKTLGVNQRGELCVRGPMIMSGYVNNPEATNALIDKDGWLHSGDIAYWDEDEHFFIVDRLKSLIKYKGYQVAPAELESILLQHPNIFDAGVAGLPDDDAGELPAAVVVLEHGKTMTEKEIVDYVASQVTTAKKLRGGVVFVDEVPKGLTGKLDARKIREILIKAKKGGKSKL
Thyrotropin receptor (Homo sapiens), sequence (P16473 whole entry, looked up): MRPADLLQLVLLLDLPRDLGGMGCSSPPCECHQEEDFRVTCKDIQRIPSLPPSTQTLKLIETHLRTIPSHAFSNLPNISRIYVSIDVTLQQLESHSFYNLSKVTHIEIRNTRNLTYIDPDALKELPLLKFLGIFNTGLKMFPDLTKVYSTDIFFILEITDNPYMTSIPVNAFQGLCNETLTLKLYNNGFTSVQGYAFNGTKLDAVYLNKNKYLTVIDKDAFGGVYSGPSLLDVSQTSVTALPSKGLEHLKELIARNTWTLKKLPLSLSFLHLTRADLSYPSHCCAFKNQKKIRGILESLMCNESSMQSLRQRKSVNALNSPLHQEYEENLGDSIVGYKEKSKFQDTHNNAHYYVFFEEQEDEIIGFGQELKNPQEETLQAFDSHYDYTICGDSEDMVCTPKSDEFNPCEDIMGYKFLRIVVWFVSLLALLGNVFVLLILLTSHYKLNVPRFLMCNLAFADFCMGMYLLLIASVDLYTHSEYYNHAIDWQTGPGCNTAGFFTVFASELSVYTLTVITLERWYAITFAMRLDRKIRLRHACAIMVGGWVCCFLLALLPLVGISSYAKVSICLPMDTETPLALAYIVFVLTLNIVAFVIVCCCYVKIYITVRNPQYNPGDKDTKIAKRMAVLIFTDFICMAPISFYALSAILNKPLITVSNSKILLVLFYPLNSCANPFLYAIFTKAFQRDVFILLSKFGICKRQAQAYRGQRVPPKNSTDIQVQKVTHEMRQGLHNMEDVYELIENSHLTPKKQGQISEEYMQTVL

Turning to `CC(C)C[C@H]1C(=O)N2CCC[C@H]2[C@]2(O)O[C@](NC(=O)[C@@H]3C=C4c5cccc6[nH]c(Br)c(c56)C[C@H]4N(C)C3)(C(C)C)C(=O)N12`, the Potency entry in [1], in assay [2], in [3], in assay [8], in [9] and in [11] was “inactive” each time. Also, the Potency result in assay [12] is “inactive”. Also, the Potency was 16.8 µM (active) in assay [4], 16.2 µM (active) in assay [6] and 16.4 µM (active) in [10]. Moreover, the result in assay [5] and in assay [7] was inactive.
`Nc1ccc(S(=O)(=O)Nc2ccccc2)cc1`: the Potency entry in assay [1], in [2], in [13], in [3], in assay [8] and in assay [14] was “inactive” each time. For the same molecule, the Potency result in [9], in [15] and in assay [12] was “inactive” each time.
On to `Nc1cccc([N+](=O)[O-])c1`, for which the Potency entry in assay [1], in [2], in assay [3], in [16], in assay [8] and in assay [17] was “inactive” in each case. The Potency result in assay [14], in [9], in assay [18], in [15], in assay [10] and in assay [11] was “inactive” each time.
In the case of `C=CCOC(=O)CCC1CCCCC1`, the Potency result in assay [1], in [2], in assay [16], in assay [8], in assay [17] and in assay [14] was “inactive” each time. In addition, the Potency result in assay [9], in [15], in assay [10] and in assay [12] was “inactive” throughout.
As for `CN(C)CCN(Cc1ccccc1)c1ccccn1`, the Potency result in [1], in [2], in [16], in assay [8], in [15] and in assay [12] was “inactive” throughout.
Consider `COS(=O)(=O)C(F)(F)F`, for which the Potency result in [1], in assay [2], in [16], in assay [8], in [17] and in assay [18] was “inactive” throughout. Moreover, the Potency result in assay [15] and in assay [12] was “inactive” in each case.
For `CCCCCCCCCOS(=O)(=O)O`, the Potency result in assay [1], in [2], in assay [16], in [8], in assay [17] and in assay [14] was “inactive” each time. For the same molecule, the Potency result in [9], in [18], in assay [15] and in assay [12] was “inactive” throughout.
Turning to `CCCC(=O)Nc1ccc(O)c(C(C)=O)c1`, the Potency result in [1], in assay [2], in assay [16], in assay [17], in assay [14] and in [9] was “inactive” in each case. Besides, the Potency entry in [18], in assay [15] and in assay [12] was “inactive” each time.
As for `C1CCCNCCC1`, the Potency result in assay [1], in assay [2], in assay [16], in [8], in assay [17] and in assay [14] was “inactive” in each case. The Potency entry in assay [15] and in assay [12] was “inactive” in each case. Further, the Potency in [10] was 4.32 µM (active).
